Compound activity: PubChem, several laboratories
Insulin prom inh: TRM-6 insulin promoter activity inhibition; AID 1273; TRM-6 cells (human fetal islet line), insulin promoter-eGFP reporter, imaging; reporter expression induced with tamoxifen; hit rate 0.9% among 130,000; inhibition, % at 2 µM;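 active = inhibition above the mean plus 3 SD, with well images judged a real hit on visual review, cut at about 60% in these data, passing the limit was not always enough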
HCT116 PTEN-null: PTEN-deleted cell growth suppression | AID 827 | HCT116 PTEN-null viability, CellTiter-Glo, 60 h; hits give low values | viability, % at 10 µM | hit rate 1.2% among 140,000;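 active = viability at or below a set limit, 4 SD under the median of all tested compounds, cut at about 3.7% in these data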;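 note: PTEN knockout HCT116 line with beta catenin targeted HCT116 as companion control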
Autophagy mod: autophagy modulation, high-content screen; hit rate 0.98% among 190,000; calls only at 10 µM (by protocol); MEF GFP-LC3 puncta imaging; test concentration mostly 10 µM; AID 463193;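 active = percentage of spot-positive cells more than 3 SD above its plate mean, without a fluorescence outlier flag or 80% toxicity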
bCat KO growth: beta-catenin-lacking colon tumor cell growth suppression | hit rate 1.5% among 140,000 | HCT116 beta-catenin knockout viability, CellTiter-Glo, 60 h; hits give low values | AID 818 | viability, % at 10 µM;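 active = viability at or under a set limit, the compound median less 4 SD, cut at about 6% in these data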
Insulin prom up: MIN6 insulin promoter up-regulation. hit rate 0.3% among 190,000. z-score at 5 µM. MIN6 insulin promoter-GFP reporter, high-content imaging; hits give high values;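 active = z-score above 3 at 5 µM with at least 500 cells counted in the well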
Lmaj promast: inhibitors of Leishmania major promastigote growth; Leishmania major promastigotes, resazurin fluorescence viability; inhibition, % at 10 µM; hit rate 9% among 200,000; in the data active = inhibition above about 50%;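 note: promastigotes grown with compound for 44 hours at 28 °C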
Each line names hits and unclear results; the compound was inactive in the other large screens. Compounds with a hit are over-represented: about 9.6% of the library has one in this group of screens.

O=C(Cn1cc(C(=O)c2ccco2)c2ccccc21)NCc1ccco1	none
O=C(NC(=S)NCCc1ccccc1)C1CCCCC1	Lmaj promast 87.7
COc1cc(/C=C/C(=O)c2c(O)ccc3c(C)cc(=O)oc23)ccc1O	Lmaj promast 99
N#Cc1c2n(c3c(-c4ccccc4)ncnc13)CCC2	none
O=C(NCC1CCCO1)C(c1cccs1)N(Cc1ccccc1)C(=O)c1ccc(-c2ccccc2)[nH]1 (centres undefined)	Lmaj promast 68.1
CCOc1ccc(-n2c([S-])c(C(=O)Nc3ccc(S(=O)(=O)N4CCOCC4)cc3)[n+]3cc(C(N)=O)ccc23)cc1	none (no result: Insulin prom inh, HCT116 PTEN-null, Autophagy mod, bCat KO growth, Lmaj promast)
Cc1cc(C)c(S(=O)(=O)/N=C2/C=C(Sc3ncn[nH]3)C(=O)c3ccccc32)cc1C	bCat KO growth 3.1, Lmaj promast 100
O=C(NCC1CCCO1)C(c1ccncc1)N(Cc1ccc(F)cc1)C(=O)CN1C(=O)c2ccccc2S1(=O)=O (centres undefined)	none
CC(C)Cc1nc2oc3c(Cl)ncnc3c2c2c1CCC2	HCT116 PTEN-null 0.8, bCat KO growth 0.9
CCn1c(-c2ccccc2)c(C(=O)CCl)c2ccccc21	Lmaj promast 99 (no result: HCT116 PTEN-null, bCat KO growth)
COc1cc(/C=N/NC(=O)Nc2cccc3nsnc23)cc(OC)c1OC	none
Cc1ccc(NC(=O)c2ccccc2NC(=O)Cc2ccccc2)cc1	none
